{"source": "PubChem BioAssay (NCATS)", "note": "Values joined by “and” are separate entries in the source; they are usually repeats but may differ in a detail not shown here. Identical values can stand only once. Inconclusive results are not listed. Active and inactive are the calls of the source. Unless noted, calls follow the shape of the full dose curve."}
{"biological_target": "Peroxisome proliferator-activated receptor gamma (Homo sapiens) (UniProt P37231)", "sequence (P37231 whole entry, looked up)": "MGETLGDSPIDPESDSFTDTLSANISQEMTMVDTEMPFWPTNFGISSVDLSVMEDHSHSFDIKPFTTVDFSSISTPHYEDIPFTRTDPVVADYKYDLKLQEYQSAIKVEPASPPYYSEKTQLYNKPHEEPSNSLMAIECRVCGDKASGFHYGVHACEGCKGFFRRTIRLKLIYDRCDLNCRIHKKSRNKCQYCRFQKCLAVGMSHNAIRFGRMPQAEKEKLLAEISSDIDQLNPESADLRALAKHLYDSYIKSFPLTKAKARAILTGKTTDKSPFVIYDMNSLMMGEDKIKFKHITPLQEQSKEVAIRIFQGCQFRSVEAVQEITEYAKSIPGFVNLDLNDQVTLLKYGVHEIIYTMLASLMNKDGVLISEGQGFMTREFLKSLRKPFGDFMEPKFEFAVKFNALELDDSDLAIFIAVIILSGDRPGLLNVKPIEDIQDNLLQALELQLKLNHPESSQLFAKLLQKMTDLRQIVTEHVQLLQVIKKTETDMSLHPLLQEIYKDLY", "assay": "qHTS assay for small molecule antagonists of peroxisome proliferator-activated receptor gamma signaling (AID 588537; active = well fitted inhibition curve with a large enough effect in the signal ratio, with a control signal flat, not every such curve was filed as active; the % refers to the signal ratio;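 also: reporter cells co-stimulated with 50 nM rosiglitazone agonist during compound treatment; % of control where 0% means no effect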)", "conditions": "HEK293 PPARg-UAS-bla, beta-lactamase ratio, antagonist mode; series mostly up to 76.8 µM", "outline": "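Antagonist-mode β-lactamase reporter screen run as a titration series. HEK293 PPARγ-UAS-bla cells are stimulated with rosiglitazone (50 nM final) for 16 h, then CCF4 is read at 460/530 nm. Data are scaled between DMSO and rosiglitazone and fitted to the Hill equation.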"}
{"smiles": "Cc1cccc([N+](=O)[O-])c1C", "outcome": "inactive"}
{"smiles": "CCCCCCCCO", "outcome": "inactive"}
{"smiles": "Cc1ccc(N)c([N+](=O)[O-])c1", "outcome": "inactive"}
{"smiles": "CCCCOCCO", "outcome": "inactive"}
{"biological_target": "Vitamin D3 receptor (Homo sapiens) (UniProt P11473)", "sequence (P11473 whole entry, looked up)": "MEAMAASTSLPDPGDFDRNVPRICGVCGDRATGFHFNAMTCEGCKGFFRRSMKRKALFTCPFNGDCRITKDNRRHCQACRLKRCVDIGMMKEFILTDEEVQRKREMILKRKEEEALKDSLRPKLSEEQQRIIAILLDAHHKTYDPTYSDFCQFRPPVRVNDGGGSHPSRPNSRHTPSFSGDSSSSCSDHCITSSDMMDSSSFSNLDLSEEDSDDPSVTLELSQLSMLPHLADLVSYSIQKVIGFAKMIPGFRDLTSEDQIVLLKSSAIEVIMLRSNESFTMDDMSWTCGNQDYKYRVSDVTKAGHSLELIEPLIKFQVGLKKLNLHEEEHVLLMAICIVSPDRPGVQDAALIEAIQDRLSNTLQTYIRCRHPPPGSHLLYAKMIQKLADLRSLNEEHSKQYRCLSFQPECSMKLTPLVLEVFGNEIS", "assay": "qHTS assay for small molecule antagonists of vitamin D receptor signaling (AID 588541);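 also: receptor activated by calcitriol during compound treatment; % is scaled to controls: 0 for no effect and ±100 for the full control effect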", "conditions": "HEK293T VDR-UAS-bla, beta-lactamase ratio, antagonist mode; series mostly up to 76.7 µM", "outline": "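Antagonist-mode beta-lactamase reporter assay: HEK293T VDR-UAS-bla cells were exposed to titrated compound alongside 1-alpha,25-dihydroxyvitamin D3 at 3 nM final for 16 h. Values were normalized to the 50 nM agonist control and DMSO basal, with IC50 and efficacy from Hill equation fits.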"}
{"smiles": "CCCN(CCC)C(=O)SCC", "outcome": "inactive"}
{"smiles": "COc1ccc2nc(N)sc2c1", "outcome": "inactive"}
{"smiles": "ClCCCl", "outcome": "inactive"}
{"smiles": "CCC(O)OC(O)CC", "note": "(configuration not stated)", "outcome": "inactive"}
{"smiles": "C=Cc1ccccc1Cl", "outcome": "inactive"}
{"smiles": "c1ccc2c(c1)c1cccc3ccc4cccc2c4c31", "outcome": "inactive"}
{"smiles": "Cc1cccc([N+](=O)[O-])c1C", "outcome": "inactive"}
{"smiles": "CCCCCCCCO", "outcome": "inactive"}
{"smiles": "O=[N+]([O-])c1cccc(Cl)c1Cl", "outcome": "inactive"}
{"smiles": "CCO[Si](CCCN)(OCC)OCC", "outcome": "inactive"}
{"smiles": "CCO", "outcome": "inactive"}
{"smiles": "Clc1cc(Cl)c(Cl)c(Cl)c1Cl", "outcome": "inactive"}
{"smiles": "CCCCC(CC)CN", "note": "(configuration not stated)", "outcome": "inactive"}
{"smiles": "O=NO", "outcome": "inactive"}
{"smiles": "OCCNCCO", "outcome": "inactive"}
{"smiles": "CCC(C)c1ccccc1O", "note": "(configuration not stated)", "outcome": "inactive"}
{"smiles": "CC1=CC(C)(C)Nc2ccccc21", "outcome": "inactive"}
{"smiles": "Cc1ccc(N)c([N+](=O)[O-])c1", "outcome": "inactive"}
{"smiles": "CCCCOCCO", "outcome": "inactive"}
{"biological_target": "Vitamin D3 receptor (Homo sapiens) (UniProt P11473)", "assay": "qHTS assay for small molecule agonists of vitamin D receptor signaling (AID 588543);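 also: 0% = DMSO basal and 100% = reference agonist control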", "conditions": "HEK293T VDR-UAS-bla, beta-lactamase ratio, 16 h; series mostly up to 76.8 µM", "outline": "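Agonist-mode beta-lactamase reporter: HEK293T VDR-UAS-bla cells in charcoal-stripped 2% FBS, compound series 16 h 37 C, CCF4 2 h RT. EC50 from Hill fit, scaled against DMSO and 50 nM calcitriol control.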"}
{"smiles": "CCCN(CCC)C(=O)SCC", "outcome": "inactive"}
{"smiles": "COc1ccc2nc(N)sc2c1", "outcome": "inactive"}
{"smiles": "ClCCCl", "outcome": "inactive"}
{"smiles": "CCC(O)OC(O)CC", "note": "(configuration not stated)", "outcome": "inactive"}
{"smiles": "C=Cc1ccccc1Cl", "outcome": "inactive"}
{"smiles": "Cc1cccc([N+](=O)[O-])c1C", "outcome": "inactive"}
{"smiles": "CCCCCCCCO", "outcome": "inactive"}
{"smiles": "O=[N+]([O-])c1cccc(Cl)c1Cl", "outcome": "inactive"}
{"smiles": "CCO[Si](CCCN)(OCC)OCC", "outcome": "inactive"}
{"smiles": "CCO", "outcome": "inactive"}
{"smiles": "C=CC(=O)OCCOCCOCCOCCOC(=O)C=C", "outcome": "inactive"}
{"smiles": "Clc1cc(Cl)c(Cl)c(Cl)c1Cl", "outcome": "inactive"}
{"smiles": "CCCCC(CC)CN", "note": "(configuration not stated)", "outcome": "inactive"}
{"smiles": "O=NO", "outcome": "inactive"}
{"smiles": "OCCNCCO", "outcome": "inactive"}
{"smiles": "CCC(C)c1ccccc1O", "note": "(configuration not stated)", "outcome": "inactive"}
{"smiles": "CC1=CC(C)(C)Nc2ccccc21", "outcome": "inactive"}
{"smiles": "Cc1ccc(N)c([N+](=O)[O-])c1", "outcome": "inactive"}
{"smiles": "CCCCOCCO", "outcome": "inactive"}
{"test_system": "not listed separately", "assay": "qHTS assay for small molecule agonists of retinoid X receptor alpha signaling (AID 588544)", "conditions": "HEK293T RXRa-UAS-bla, beta-lactamase reporter, 18 h; 530 nm emission"}
{"smiles": "CCCN(CCC)C(=O)SCC", "max response": "-2.35% and -18.5%"}
{"smiles": "COc1ccc2nc(N)sc2c1", "max response": "-6.78% and -2.22%"}
{"smiles": "ClCCCl", "max response": "-4.78% and -12% and 1.75%"}
{"smiles": "CCC(O)OC(O)CC", "note": "(configuration not stated)", "max response": "-2.11% and -3.85% and -13.7%"}
{"smiles": "C=Cc1ccccc1Cl", "max response": "-6.66%"}
{"smiles": "c1ccc2c(c1)c1cccc3ccc4cccc2c4c31", "max response": "-17% and -12.4%"}
{"smiles": "Cc1cccc([N+](=O)[O-])c1C", "max response": "-8% and -5.71%"}
{"smiles": "CCCCCCCCO", "max response": "-1.34% and -17.2% and -8.68%"}
{"smiles": "CC(C)=CCCC(C)CCO", "note": "(configuration not stated)", "max response": "-10.2% and -2.4%"}
{"smiles": "O=[N+]([O-])c1cccc(Cl)c1Cl", "max response": "6.35% and -11.4%"}
{"smiles": "CCO[Si](CCCN)(OCC)OCC", "max response": "12.6% and -3.12%"}
{"smiles": "Clc1cc(Cl)c(Cl)cc1Cl", "max response": "4.21% and -11.5%"}
{"smiles": "CCO", "max response": "1.82%"}
{"smiles": "Clc1cc(Cl)c(Cl)c(Cl)c1Cl", "max response": "-1.44% and -10.6%"}
{"smiles": "CCCCC(CC)CN", "note": "(configuration not stated)", "max response": "-5.69% and -12.2%"}
{"smiles": "O=NO", "max response": "-10.7% and -17.9%"}
{"smiles": "c1ccc2c(c1)[nH]c1ccccc12", "max response": "2.28% and -6.27%"}
{"smiles": "OCCNCCO", "max response": "-28.3% and -18.3%"}
{"smiles": "Nc1ccc(Cl)cc1Cl", "max response": "-10.9%"}
{"smiles": "CCC(C)c1ccccc1O", "note": "(configuration not stated)", "max response": "-16.8% and -5.28% and 4.79%"}
{"smiles": "CC1=CC(C)(C)Nc2ccccc21", "max response": "-19.9% and -2.04%"}
{"smiles": "Cc1ccc(N)c([N+](=O)[O-])c1", "max response": "-17.4% and -9.33%"}
{"smiles": "CCCCOCCO", "max response": "-6.03% and -11.6% and -17.6%"}
{"smiles": "CC(=O)OC/C=C(\\C)CCC=C(C)C", "max response": "4.32% and -5.25%"}
{"biological_target": "Retinoic acid receptor RXR-alpha (Homo sapiens) (UniProt P19793)", "sequence (P19793 whole entry, looked up)": "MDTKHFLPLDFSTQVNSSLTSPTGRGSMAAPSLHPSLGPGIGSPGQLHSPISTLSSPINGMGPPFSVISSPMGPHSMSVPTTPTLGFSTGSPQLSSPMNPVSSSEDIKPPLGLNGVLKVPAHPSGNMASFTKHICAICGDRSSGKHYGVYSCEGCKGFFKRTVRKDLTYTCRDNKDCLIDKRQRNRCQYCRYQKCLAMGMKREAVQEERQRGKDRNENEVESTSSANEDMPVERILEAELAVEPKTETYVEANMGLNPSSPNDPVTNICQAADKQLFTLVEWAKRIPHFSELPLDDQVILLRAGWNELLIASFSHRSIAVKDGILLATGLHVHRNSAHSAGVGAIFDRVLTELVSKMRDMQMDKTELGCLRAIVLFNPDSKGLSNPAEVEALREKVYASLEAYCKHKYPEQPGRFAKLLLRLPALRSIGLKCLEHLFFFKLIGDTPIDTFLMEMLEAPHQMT", "assay": "qHTS assay for small molecule agonists of retinoid X receptor alpha signaling (AID 588544)", "conditions": "HEK293T RXRa-UAS-bla, beta-lactamase reporter, 18 h; series mostly up to 76.7 µM"}
{"smiles": "CCCN(CCC)C(=O)SCC", "outcome": "inactive"}
{"smiles": "COc1ccc2nc(N)sc2c1", "outcome": "inactive"}
{"smiles": "ClCCCl", "outcome": "inactive"}
{"smiles": "C=Cc1ccccc1Cl", "outcome": "inactive"}
{"smiles": "CCCCCCCCO", "outcome": "inactive"}
{"smiles": "Clc1cc(Cl)c(Cl)c(Cl)c1Cl", "outcome": "inactive"}
{"smiles": "OCCNCCO", "outcome": "inactive"}
{"smiles": "Nc1ccc(Cl)cc1Cl", "outcome": "inactive"}
{"smiles": "CCC(C)c1ccccc1O", "note": "(configuration not stated)", "outcome": "inactive"}
{"biological_target": "Thyroid hormone receptor beta (Homo sapiens) (UniProt P10828)", "sequence (P10828 whole entry, looked up)": "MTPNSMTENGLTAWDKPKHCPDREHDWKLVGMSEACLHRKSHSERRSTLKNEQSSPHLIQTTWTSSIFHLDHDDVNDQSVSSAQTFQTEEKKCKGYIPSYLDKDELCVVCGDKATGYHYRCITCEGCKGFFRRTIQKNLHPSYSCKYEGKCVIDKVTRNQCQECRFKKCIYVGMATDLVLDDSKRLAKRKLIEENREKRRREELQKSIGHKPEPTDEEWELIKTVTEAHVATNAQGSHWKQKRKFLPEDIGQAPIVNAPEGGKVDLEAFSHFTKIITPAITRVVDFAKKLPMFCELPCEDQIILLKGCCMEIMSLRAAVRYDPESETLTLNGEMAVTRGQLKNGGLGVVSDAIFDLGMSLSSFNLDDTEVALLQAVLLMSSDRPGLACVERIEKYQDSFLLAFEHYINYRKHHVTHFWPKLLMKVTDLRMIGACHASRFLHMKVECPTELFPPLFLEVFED", "assay": "qHTS assay for small molecule agonists of thyroid hormone receptor beta signaling (AID 588545)", "conditions": "TR-UAS-bla GripTite HEK 293, beta-lactamase ratio, agonist mode, 18 h, percent of T3 response, DMSO as zero; series mostly up to 76.7 µM", "outline": "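In this cell-based screen, titrated compounds act on HEK 293 cells held in medium with 2% charcoal/dextran FBS, NEAA and pyruvate for 18 hrs at 37 C. Responses are expressed relative to T3 (10 nM) as 100% and basal DMSO as 0%.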"}
{"smiles": "CCCN(CCC)C(=O)SCC", "outcome": "inactive"}
{"smiles": "COc1ccc2nc(N)sc2c1", "outcome": "inactive"}
{"smiles": "ClCCCl", "outcome": "inactive"}
{"smiles": "CCC(O)OC(O)CC", "note": "(configuration not stated)", "outcome": "inactive"}
{"smiles": "C=Cc1ccccc1Cl", "outcome": "inactive"}
{"smiles": "Cc1cccc([N+](=O)[O-])c1C", "outcome": "inactive"}
{"smiles": "CCCCCCCCO", "outcome": "inactive"}
{"smiles": "CC(C)=CCCC(C)CCO", "note": "(configuration not stated)", "outcome": "inactive"}
{"smiles": "Clc1cc(Cl)c(Cl)cc1Cl", "outcome": "inactive"}
{"smiles": "CCO", "outcome": "inactive"}
{"smiles": "C=CC(=O)OCCOCCOCCOCCOC(=O)C=C", "outcome": "inactive"}
{"smiles": "Clc1cc(Cl)c(Cl)c(Cl)c1Cl", "outcome": "inactive"}
{"smiles": "CCCCC(CC)CN", "note": "(configuration not stated)", "outcome": "inactive"}
{"smiles": "O=NO", "outcome": "inactive"}
{"smiles": "c1ccc2c(c1)[nH]c1ccccc12", "outcome": "inactive"}
{"smiles": "Nc1ccc(Cl)cc1Cl", "outcome": "inactive"}
{"smiles": "CCC(C)c1ccccc1O", "note": "(configuration not stated)", "outcome": "inactive"}
{"smiles": "CC1=CC(C)(C)Nc2ccccc21", "outcome": "inactive"}
{"smiles": "CN(C)C=O", "outcome": "inactive"}
{"smiles": "Cc1ccc(N)c([N+](=O)[O-])c1", "outcome": "inactive"}
{"smiles": "CCCCOCCO", "outcome": "inactive"}
{"smiles": "CC(=O)OC/C=C(\\C)CCC=C(C)C", "outcome": "inactive"}
{"test_system": "not listed separately", "assay": "qHTS assay for small molecule antagonists of retinoid X receptor alpha signaling (AID 588546);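 also: cells stimulated with 9-cis-retinoic acid as agonist; % is scaled to controls: 0 for no effect and ±100 for the full control effect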", "conditions": "HEK293T RXRa-UAS-bla, beta-lactamase ratio, antagonist mode; measured here: W530 green channel, cytotoxicity proxy", "outline": "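Beta-lactamase reporter inhibition, read as CCF4 fluorescence ratio (ex 405, em 460/530 nm) after 2 h at RT. HEK293T UAS-bla cells, 2500/well, were stimulated with 9-cis-RA at 500 or 100 nM final alongside test compound for 18 h at 37 C.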"}
{"smiles": "CCCN(CCC)C(=O)SCC", "max response": "-11.5% and -6.21%"}
{"smiles": "COc1ccc2nc(N)sc2c1", "max response": "-1.24% and 0.0893%"}
{"smiles": "ClCCCl", "max response": "-8.92% and -8.87% and -8.24%"}
{"smiles": "CCC(O)OC(O)CC", "note": "(configuration not stated)", "max response": "-6.87% and -7.76%"}
{"smiles": "C=Cc1ccccc1Cl", "max response": "-3.63%"}
{"smiles": "c1ccc2c(c1)c1cccc3ccc4cccc2c4c31", "max response": "-0.47% and 10%"}
{"smiles": "Cc1cccc([N+](=O)[O-])c1C", "max response": "-3.46% and -5.25%"}
{"smiles": "CCCCCCCCO", "max response": "-5.18% and -18.2% and -19.2%"}
{"smiles": "CC(C)=CCCC(C)CCO", "note": "(configuration not stated)", "max response": "-7.35% and -8.91%"}
{"smiles": "O=[N+]([O-])c1cccc(Cl)c1Cl", "max response": "3.16% and 3%"}
{"smiles": "CCO[Si](CCCN)(OCC)OCC", "max response": "-0.81% and -5.53%"}
{"smiles": "Clc1cc(Cl)c(Cl)cc1Cl", "max response": "-13.2% and -12.3%"}
{"smiles": "CCO", "max response": "-7.92%"}
{"smiles": "Clc1cc(Cl)c(Cl)c(Cl)c1Cl", "max response": "-5.69% and -1.37%"}
{"smiles": "CCCCC(CC)CN", "note": "(configuration not stated)", "max response": "-4.73% and -4.29%"}
{"smiles": "O=NO", "max response": "-4.23% and -6.24%"}
{"smiles": "c1ccc2c(c1)[nH]c1ccccc12", "max response": "-0.129% and 3.48%"}
{"smiles": "OCCNCCO", "max response": "-14.5% and -2.92%"}
{"smiles": "Nc1ccc(Cl)cc1Cl", "max response": "2.24% and -0.667%"}
{"smiles": "CCC(C)c1ccccc1O", "note": "(configuration not stated)", "max response": "-6.22% and -6.2% and -6.14%"}
{"smiles": "CC1=CC(C)(C)Nc2ccccc21", "max response": "-11.3% and -9.31%"}
{"smiles": "CN(C)C=O", "max response": "4.64% and -5.61%"}
{"smiles": "Cc1ccc(N)c([N+](=O)[O-])c1", "max response": "-10.8% and -10%"}
{"smiles": "CCCCOCCO", "max response": "-0.95% and -3.08% and -12.9%"}
{"smiles": "CC(=O)OC/C=C(\\C)CCC=C(C)C", "max response": "-3.71% and -6.77%"}
